Test results taken from publication PMC12864922, “TDP-43 directly inhibits mRNA accumulation in neurites through modulation of mRNA stability”.
Whole data set: some 9,900 sequences, median “r (bound/input frequency ratio)” near 0.7, cut for the highest 2% near 6.5. The full list was thinned out, with the highest values kept by preference.

B1: ENSMUSG00000031028.254|Tub|5:10 (ssRNA)
RNA: GGGAGUUCUACAGUCCGACGAUCGCUUCGAUAUCCGCAUGCUAUGCCACACACCCAUCUGUGAGAAGCUUCUUGGAGCUGAGACACCAGAGGGAAGCAAAGAGCAUUUAGACAUUGCUUUUUGCUUUGAAAUAGAUAUGUUUGGAAACGCUAAGUAGAAGUUUAAAAAGUAGAGUCAUGUAGAGUCAUGCUUUGAAUAUGUGGGUCAUGCUUUAGAUAUGAAGAGGCUAUGCAGGUAAGGAGGCUGGAUUGAUGUAAAUGGAAGUAGUACUUUAAGAAAGCUCUAGAUUUCCCAGGUUGGACACUCUUGCGGUCGCACUAGUGUGGAAUUCUCGGGUGUCAAGG
B2: ENSMUSG00000090935.680|Synj2bp|248:252 (ssRNA)
RNA: GGGAGUUCUACAGUCCGACGAUCGCUUCGAUAUCCGCAUGCUAUUGAGAUUCACCACUGUCAGGAGCUCUCUCUCUCUGCUUAGAAUCAUCCAGACAGCGGGCUGGUCAGCCCACAUUAAAUAAGAACAUGUGGGACUAGAAUUCAGUCAACAAUGACAUGUUUCAUCAGGUGGUUAAAAUGUACAGAUUCUGUUGGAAAUGUUCCAUGGUAUUUCAAUAGCCAGAAUGAAGAACUGGGCUAAGUCCAGAGCUCUGCUCUCUGAGCAUCUGCCCCAGAUACAGAGGCAGACAUACAAGUGGAACUCUUGCGGUCGCACUAGUGUGGAAUUCUCGGGUGUCAAGG
B3: ENSMUSG00000031028.409|Tub (ssRNA)
RNA: GGGAGUUCUACAGUCCGACGAUCGCUUCGAUAUCCGCAUGCUAACAGGAAGAUCCCUUACCCCUCAUCCCCUCUUCUUUUUGGUCCUUGGCUGGGUAGCAAAUUGGUGAGAAGAGCAGCCUAGUCUGUAAGAGUGCAGGGCAGCUGGAACCUUAGGCAGCUCCUCUGUAUGCUACCGGCUCCACACCCUAACACUCUCCACCCUCUGCUCCAAACCAGUUCUUCUGCAGAGUGGUGAUGUUAGCUUCCCCAGCUCCUCUCCAAGUCUAGCUUUUUCUGUCCUUCUGGCUCCAAGGUGCUCUGUCUCUUGCGGUCGCACUAGUGUGGAAUUCUCGGGUGUCAAGG
B4: ENSMUSG00000031028.416|Tub (ssRNA)
RNA: GGGAGUUCUACAGUCCGACGAUCGCUUCGAUAUCCGCAUGCUACUUGGCUGGGUAGCAAAUUGGUGAGAAGAGCAGCCUAGUCUGUAAGAGUGCAGGGCAGCUGGAACCUUAGGCAGCUCCUCUGUAUGCUACCGGCUCCACACCCUAACACUCUCCACCCUCUGCUCCAAACCAGUUCUUCUGCAGAGUGGUGAUGUUAGCUUCCCCAGCUCCUCUCCAAGUCUAGCUUUUUCUGUCCUUCUGGCUCCAAGGUGCUCUGUGUCUGUGUGUGUGUGUCUGUCUGUGUGUGUGUGUGUCGAGGACUCUUGCGGUCGCACUAGUGUGGAAUUCUCGGGUGUCAAGG
B5: ENSMUSG00000031028.419|Tub|64:68;198:202;204:216;222:236 (ssRNA)
RNA: GGGAGUUCUACAGUCCGACGAUCGCUUCGAUAUCCGCAUGCUAUGGUGAGAAGAGCAGCCUAGUCUGUAAGAGUGCAGGGCAGCUGGAACCUUAGGCAGCUCCUCUCAUACCUACCGGCUCCACACCCUAACACUCUCCACCCUCUGCUCCAAACCAGUUCUUCUGCAGAGUGGUGAUGUUAGCUUCCCCAGCUCCUCUCCAAGUCUAGCUUUUUCUGUCCUUCUGGCUCCAAGGUGCUCACACACACACACACACACACUGUCACACACACACACACACGAGGAAAGGGCAAUCUGCAAACACUCUUGCGGUCGCACUAGUGUGGAAUUCUCGGGUGUCAAGG
B6: ENSMUSG00000031028.421|Tub (ssRNA)
RNA: GGGAGUUCUACAGUCCGACGAUCGCUUCGAUAUCCGCAUGCUACAGCCUAGUCUGUAAGAGUGCAGGGCAGCUGGAACCUUAGGCAGCUCCUCUGUAUGCUACCGGCUCCACACCCUAACACUCUCCACCCUCUGCUCCAAACCAGUUCUUCUGCAGAGUGGUGAUGUUAGCUUCCCCAGCUCCUCUCCAAGUCUAGCUUUUUCUGUCCUUCUGGCUCCAAGGUGCUCUGUGUCUGUGUGUGUGUGUCUGUCUGUGUGUGUGUGUGUCGAGGAAAGGGCAAUCUGCAAACAAUGAACAGAAGUCUCUUGCGGUCGCACUAGUGUGGAAUUCUCGGGUGUCAAGG
B7: ENSMUSG00000031028.418|Tub (ssRNA)
RNA: GGGAGUUCUACAGUCCGACGAUCGCUUCGAUAUCCGCAUGCUAGCAAAUUGGUGAGAAGAGCAGCCUAGUCUGUAAGAGUGCAGGGCAGCUGGAACCUUAGGCAGCUCCUCUGUAUGCUACCGGCUCCACACCCUAACACUCUCCACCCUCUGCUCCAAACCAGUUCUUCUGCAGAGUGGUGAUGUUAGCUUCCCCAGCUCCUCUCCAAGUCUAGCUUUUUCUGUCCUUCUGGCUCCAAGGUGCUCUGUGUCUGUGUGUGUGUGUCUGUCUGUGUGUGUGUGUGUCGAGGAAAGGGCAAUCUGCUCUUGCGGUCGCACUAGUGUGGAAUUCUCGGGUGUCAAGG

biological target: TDP-43 (Homo sapiens, UniProt Q13148 1-414); assay: RNA Bind-n-Seq with designed 260-mer pool; 25 mM Tris-HCl, 150 mM KCl, 3 mM MgCl2, BSA (printed 500 mg/mL), 20 units/mL SUPERase IN; pH not stated; 500 nM RNA pool, 1 h, 4 C; TDP-43 5, 50, 500 nM; high values mean tight binding; conditions: protein: recombinant; tags: SBP (GST cleaved off with PreScission; pGEX-GST-SBP)
Sequence (Q13148 whole entry): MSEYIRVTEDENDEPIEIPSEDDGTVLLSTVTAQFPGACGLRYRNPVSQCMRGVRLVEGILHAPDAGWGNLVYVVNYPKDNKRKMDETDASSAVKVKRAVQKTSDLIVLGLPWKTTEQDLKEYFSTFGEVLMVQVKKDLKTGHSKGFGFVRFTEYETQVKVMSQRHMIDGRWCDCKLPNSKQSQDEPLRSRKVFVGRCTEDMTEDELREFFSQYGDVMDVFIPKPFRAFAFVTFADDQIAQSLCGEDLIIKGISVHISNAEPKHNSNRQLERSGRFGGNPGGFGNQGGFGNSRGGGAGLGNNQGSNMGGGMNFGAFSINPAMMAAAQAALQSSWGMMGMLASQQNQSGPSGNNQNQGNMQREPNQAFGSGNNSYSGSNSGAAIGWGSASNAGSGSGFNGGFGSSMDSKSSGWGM
Procedure, shortened: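 In 25 mM Tris-HCl, 150 mM KCl, 3 mM MgCl2, BSA and SUPERase IN, 500 nM of an in vitro-transcribed 260-nt 3′ UTR oligo pool was incubated for 1 h at 4 °C with SBP-tagged TDP-43 (5, 50 or 500 nM) captured on streptavidin beads. RNA remaining after washes was biotin-eluted, reverse transcribed, PCR-amplified and sequenced. Binding, R, is the bound-sample abundance of each oligo, normalized to mapped reads, divided by its abundance in input. Each duplicate used a separate, independent protein batch.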

Binder	binding signal
B1	1.12 R (bound/input frequency ratio)
B2	0.197 R (bound/input frequency ratio)
B3	0.927 R (bound/input frequency ratio)
B4	6.14 R (bound/input frequency ratio)
B5	3.42 R (bound/input frequency ratio)
B6	5.82 R (bound/input frequency ratio)
B7	7.04 R (bound/input frequency ratio)
